Out of some 13,000 compounds screened, about 3,200 (25%) showed an effect of 50% or more. The list shows a part of the results.
system: P. falciparum stage V gametocytes; set-up: BacTiter-Glo ATP luminescence viability of purified stage V gametocytes in 384-well plates, per cent inhibition versus DMSO; conditions: 48 h, 5 µM; inhibitor

Compound	% Inhibition [%]
CCCc1cc(C(=O)N[C@@H](Cc2ccccc2)[C@H](O)CNC(C)C)c(F)c(N2CCCC2=O)c1 [TCMDC-135418]	10.92
CC(C)(C)SCC(O)Cn1c2ccc(Br)cc2c2cc(Br)ccc21 (stereo not drawn) [TCMDC-124058]	-64.42
O=C(/C=C/c1ccc(Cl)c(Cl)c1)NCCCCCN1CCC(NC(=O)Nc2ccc(C(F)(F)F)cc2)CC1 [TCMDC-135723]	-19.76
CS(=O)(=O)c1ccc2nc(-c3cc(-c4ccc(OCCN5CCOCC5)cc4)cnc3N)[nH]c2c1 [TCMDC-133720]	8.028
CCCCc1ccc(C(=O)Nc2ccc3nc(N4CCN(CC)CC4)cc(C)c3c2)cc1 [TCMDC-125578]	-16.83
O=C(N[C@@H](CC1CCCCC1)C(=O)NCc1cccc(C(F)(F)F)c1)c1ccc(O)c(-c2ccc(Cl)c(Cl)c2)c1 [TCMDC-140836]	10.47
O=C(Nc1cccc(-c2ccc(-c3nc4cc(C(F)(F)F)ccc4[nH]3)s2)c1)c1c[nH]cn1 [TCMDC-136934]	63.59
O=C(/C=C/c1cccc2ccccc12)NCCCCCN1CCC(c2c[nH]c3ccccc23)CC1 [TCMDC-139208]	101.3
O=C(Nc1ccc(C(=O)N2CCN(CCN3CCN(c4cccc(C(F)(F)F)c4)CC3)CC2)cc1)c1ccc(C(F)(F)F)cc1 [TCMDC-138148]	-21.85
Cc1nc(N)nc(N)c1OCc1cccc2c1ccc1ccccc12 [TCMDC-131344]	22.54
Cc1ccccc1CCNC(=O)c1ccc(N2CCN(c3ccncc3)CC2)nc1 [TCMDC-134588]	6.86
Cc1ccc(Nc2ccnc(Nc3ccc(C)c(F)c3)n2)cc1O [TCMDC-138498]	0.05121
CCC(=O)c1c(C)n(-c2ncnc3c2nc(C)n3-c2ccc(C)cc2C)c2ccccc12 [TCMDC-136513]	51.77
Cc1[nH]cnc1Cc1ccc2c(c1O)c1ccccc1n2C [TCMDC-131955]	-82.46
COc1cc(-c2nnc(SCC(=O)Nc3cc(C)on3)n2C)cc(OC)c1O [TCMDC-123652]	-77.31
CN1CCN(CCc2ccc3nc(-c4csc(Cc5cc(Cl)ccc5OCc5ccccc5)n4)[nH]c3c2)CC1 [TCMDC-132171]	95.37
COc1ccc2nccc([C@@H](O)CN3CCC(NC(=O)/C=C/c4ccnc5ccccc45)CC3)c2c1 [TCMDC-141103]	15.04
COc1ccc(CN(C)CC(O)COc2ccc(NC(=O)c3cccc4c(=O)c5cccc(OC)c5[nH]c34)cc2)cc1OC (stereo not drawn) [TCMDC-131851]	12.51
COc1cc2nc(SCCCC#N)n(C3CCCCCC3)c(=N)c2cc1OC [TCMDC-123768]	60.07
CC1(C)N=C(N)N=C(N)N1c1cc(Cl)c(Cl)cc1Cl [TCMDC-124503]	-35.38
Cc1[nH]c(C)c(-c2ccc(-c3ccc(OC(F)(F)F)cc3)cc2)c(=O)c1Br [TCMDC-134726]	85.61
CCC(O)(C#Cc1c(C)nc(N)nc1N)CC [TCMDC-137329]	41.32

Compound	% Inhibition [%]
Cc1ccc(CN2CCCN(Cc3cccc(NC(=O)c4ccc(Cl)c(Cl)c4)c3)CC2)cc1 [TCMDC-141835]	80.74
CN1CCN(Cc2ccc(-c3ccc4c(Nc5ccc(Oc6ccccn6)cc5)ccnc4c3)o2)CC1 [TCMDC-138420]	73.84
CS(=O)(=O)CCN(CCS(C)(=O)=O)Cc1ccc(-c2ccc3ncnc(Nc4ccc(OCc5cccc(F)c5)c(Cl)c4)c3c2)o1 [TCMDC-138624]	0.5882
COc1cc(CCCON2C(N)=NC(N)=NC2(C)C)cc(OC)c1OC [TCMDC-131726]	7.417
O=C(Nc1cccc(-c2ccc(-c3nc4ccc(F)cc4[nH]3)cc2)c1)Nc1ccc(Cl)c(Cl)c1 [TCMDC-133280]	-66.79
CC(C)(C)OC(=O)NCc1ccc(Nc2nnc(-c3cccc(OCC(=O)NCc4cc(C(F)(F)F)cc(C(F)(F)F)c4)c3)o2)cc1 [TCMDC-134993]	101.9
O=C(Nc1cccc(CN2CCCN(Cc3ccc(F)cc3)CC2)c1)c1cc2ccccc2s1 [TCMDC-141876]	71.77
COCCN(CCOC)c1ncc(-c2ccsc2)c(-c2nc(C)c(C)s2)n1 [TCMDC-125355]	81.41
COc1ccc(N2CCN(CCCCNCc3ccc(NC(=O)c4cc(Cl)cc(Cl)c4)cc3)CC2)c(OC)c1 [TCMDC-138226]	99.96
CCCCCCNC[C@@H](O)[C@H](Cc1ccccc1)NC(=O)c1cc(NCC)cc(N2CCCCS2(=O)=O)c1 [TCMDC-135218]	27.85
OCC1CCCCN1Cc1cccc(-c2cccc(-c3nc4ccccc4[nH]3)c2)c1 (stereo not drawn) [TCMDC-133835]	-3.731
O=C(Nc1cccc(-c2ccc(-c3nc4ccc(C(F)(F)F)cc4[nH]3)cc2)c1)c1cnc[nH]1 [TCMDC-136938]	-50.65
CCNc1cc(C)nc(Nc2ccc(NC(=O)c3ccccc3Br)cc2)n1 [TCMDC-124985]	22.04
COc1ccc(-c2nonc2NC(=O)c2cccc(Cl)c2)cc1OC [TCMDC-125401]	22.75
CC(C)CNCc1ccc(-c2cccc(CN(C(=O)Nc3ccccc3)C3CCN(Cc4ccccc4)CC3)c2)cc1 [TCMDC-140585]	74.29
N#Cc1ccc(N2CCN(Cc3ccc(-c4ccc(-c5nc6cc(C(F)(F)F)ccc6[nH]5)cc4)cc3)CC2)nc1.O=C(O)C(F)(F)F [TCMDC-133113]	-14.21
Cc1cccc(C)c1CNc1nc(N2CCOCC2)cc2c(C)c(C)[nH]c12 [TCMDC-134210]	43.54
Cc1cc(N2CCCC2)nc(Nc2ccc(NC(=O)COc3ccccc3)cc2)n1 [TCMDC-124969]	-41.99
COc1cc2nc(NCCc3ccccc3)nc(NCCCc3ccccc3)c2cc1OC [TCMDC-135301]	108
CC(C)n1nc(C(=O)N2CCN(c3ccccc3)CC2)c2ccccc2c1=O [TCMDC-124333]	78.8
CNC(=O)C1Cc2c([nH]c3cc(Br)ccc23)C2(CCN(CCc3ccccc3)CC2)N1 (stereo not drawn) [TCMDC-141261]	85.59
COCCNCc1cccc(-c2ccc3nccc(Nc4cc(O)ccc4C)c3c2)c1 [TCMDC-138480]	40.94

Compound	% Inhibition [%]
Cc1nc(NC2=NCN(CCCN3CCOCC3)CN2)nc2c(C)cccc12 [TCMDC-125086]	47.98
COc1ccccc1-c1cccc(CNC2CCN(CC3Cn4c(=O)ccc5ccc(F)c3c54)CC2)c1 (stereo not drawn) [TCMDC-134411]	15.92
Cc1ccc(C2(C)CC(C)(C)N(C(=O)COc3ccc4ccccc4c3)c3ccccc32)cc1 (stereo not drawn) [TCMDC-124089]	-65.04
COc1ccc(NC(=O)[C@H](Cc2ccccc2)Nc2cc(C)nc(NCCc3ccccn3)n2)cc1 [TCMDC-134746]	109.1
Cc1onc(-c2c(Cl)cccc2Cl)c1C(=O)NC1=NC(C)(C)ON1c1ccccc1 [TCMDC-123777]	-4.951
O=C1OC(c2ccccc2)(c2ccccc2)CN1C1CCN(Cc2ccc(O)c(Cl)c2)C1 (stereo not drawn) [TCMDC-136070]	-44.93
Clc1ncccc1-c1nc(NCCC(c2ccccc2)c2ccccc2)no1 [TCMDC-134181]	13.92
CC(C)C1CCc2nc(N)nc(N)c2C1 (stereo not drawn) [TCMDC-137947]	0.4281
CCC(C)NCc1c(O)ccc2c(CNC(C)CC)c(O)ccc12 (stereo not drawn) [TCMDC-137585]	-26.38
O=C(NCC1CCC(C(=O)NCCc2ccc(Cl)c(Cl)c2)CC1)c1ccc(O)c(-c2ccc(Cl)c(Cl)c2)c1 (stereo not drawn) [TCMDC-140893]	30.85
COc1cc(NC(=O)/C=C/c2cc(F)cc(F)c2F)cc(OCCN2CCN(CCN3CCOCC3)CC2)c1 [TCMDC-140930]	-13.83
Cc1ccc(NC(=O)c2ccc(Cl)cc2)cc1-c1ccc(C(=O)Nc2ccncc2)cc1 [TCMDC-133698]	-1.939
CCNc1cc(C(=O)N[C@@H](Cc2ccccc2)[C@H](O)CNCCC(C)c2ccccc2)cc(N2CCCC2=O)c1 (stereo partly drawn) [TCMDC-141683]	6.791
O=C(NCCc1ccc(Cl)c(Cl)c1)[C@@H]1CCCN1C(=O)c1ccc(O)c(-c2ccc(Cl)c(Cl)c2)c1 [TCMDC-140871]	35.67
O=c1cc(NCCCNCc2cc(Cl)cc(Cl)c2OCc2ccccc2)[nH]c2ccccc12 [TCMDC-139488]	-11.96
Brc1ccc(Nc2nc(NCC3CCCO3)c3ccccc3n2)cc1 (stereo not drawn) [TCMDC-124563]	15.52
CC(C)C[C@H](NC(=O)c1ccc(OCCN2CCOCC2)cc1)C(=O)N[C@H](/C=N/N1CC(=O)NC1=O)CCc1ccccc1 [TCMDC-136155]	17.61
CCOC(=O)c1nc2ccc(SC3CCCCC3)cn2c1Br [TCMDC-138030]	0.4377
O=C(/C=C/c1ccc(Cl)c(Cl)c1)NC1CCN(Cc2ccc(O)cc2)CC1 [TCMDC-141741]	16.03
COc1cccc2[nH]c(NCCCNCc3cc(Br)cc(Br)c3)nc12 [TCMDC-139984]	1.75
CSC1=NC2(CC(c3cccc(C)c3)c3cc(Cl)c(O)cc3O2)CC(C)(C)N1 (stereo not drawn) [TCMDC-125563]	19.29
CNC(=O)c1cnc(Nc2ccc(N3CCN(C)CC3)cc2)nc1Nc1cccc(OC(C)C)c1 [TCMDC-141384]	-23.05
